Experimental findings from article PMC7862700, “An all-to-all approach to the identification of sequence-specific readers for epigenetic DNA modifications on cytosine” are described below.

Holding throughout (test): DAPPL (digital affinity profiling via proximity ligation, sequencing); 10 mM Tris-HCl pH 7.5, 50 mM NaCl, 1 mM DTT, 4% glycerol, room temperature, 30 min; GST-TFs on glutathione beads, 16-mer random dsDNA library, 0.1% formaldehyde crosslink after washing; high values mean tight binding
Conditions in all cases: protein: recombinant; tags: N-terminal GST; dsDNA, one strand shown

For one experiment, the target named is T1, ELK1 (Homo sapiens, UniProt P19419 1-428).
T1 sequence: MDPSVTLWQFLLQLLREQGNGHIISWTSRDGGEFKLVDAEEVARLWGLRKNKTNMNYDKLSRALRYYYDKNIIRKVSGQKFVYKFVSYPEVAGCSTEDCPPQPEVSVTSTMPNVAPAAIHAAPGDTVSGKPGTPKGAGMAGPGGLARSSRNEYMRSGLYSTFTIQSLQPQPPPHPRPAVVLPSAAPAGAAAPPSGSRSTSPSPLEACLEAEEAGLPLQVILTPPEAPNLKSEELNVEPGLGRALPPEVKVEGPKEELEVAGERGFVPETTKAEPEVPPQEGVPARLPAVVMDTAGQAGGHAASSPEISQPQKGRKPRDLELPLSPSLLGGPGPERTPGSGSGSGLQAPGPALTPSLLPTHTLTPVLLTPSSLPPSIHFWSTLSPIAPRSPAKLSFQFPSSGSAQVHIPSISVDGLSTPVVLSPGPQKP
Summed up:
(§1)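 Binding signal is given per hexamer as its read frequency for a factor divided by its frequency in the tag-only sample. GST-fused human transcription factors were expressed in yeast, captured on glutathione beads, barcoded with DNA and pooled with that sample, then incubated with 200 nmole of a 16-mer random double-stranded DNA library in Tris/NaCl/DTT/glycerol buffer for 30 min at room temperature. The pools were then washed, crosslinked, proximity-ligated, amplified by PCR and sequenced on an Illumina NextSeq500.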

The target of a further experiment is T2, GABPA (Homo sapiens, UniProt Q06546 1-454).
T2 sequence: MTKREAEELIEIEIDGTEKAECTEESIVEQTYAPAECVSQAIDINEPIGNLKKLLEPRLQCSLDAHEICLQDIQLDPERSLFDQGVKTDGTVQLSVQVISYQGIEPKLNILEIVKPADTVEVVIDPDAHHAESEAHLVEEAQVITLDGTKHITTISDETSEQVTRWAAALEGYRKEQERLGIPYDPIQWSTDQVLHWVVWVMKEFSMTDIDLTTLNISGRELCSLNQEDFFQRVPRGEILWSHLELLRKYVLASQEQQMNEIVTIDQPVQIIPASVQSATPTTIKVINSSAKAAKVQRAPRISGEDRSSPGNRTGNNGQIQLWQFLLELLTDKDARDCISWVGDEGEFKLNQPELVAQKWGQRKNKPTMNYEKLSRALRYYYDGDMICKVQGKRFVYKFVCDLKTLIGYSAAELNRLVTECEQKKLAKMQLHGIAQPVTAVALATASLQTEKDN
Summed up:
as §1

The next experiment addresses ELF4 (Homo sapiens, UniProt Q99607 1-663). A digest of the protocol: as §1
The target of another experiment is T3, ELK4 (Homo sapiens, UniProt P28324-2 1-405).
T3 sequence: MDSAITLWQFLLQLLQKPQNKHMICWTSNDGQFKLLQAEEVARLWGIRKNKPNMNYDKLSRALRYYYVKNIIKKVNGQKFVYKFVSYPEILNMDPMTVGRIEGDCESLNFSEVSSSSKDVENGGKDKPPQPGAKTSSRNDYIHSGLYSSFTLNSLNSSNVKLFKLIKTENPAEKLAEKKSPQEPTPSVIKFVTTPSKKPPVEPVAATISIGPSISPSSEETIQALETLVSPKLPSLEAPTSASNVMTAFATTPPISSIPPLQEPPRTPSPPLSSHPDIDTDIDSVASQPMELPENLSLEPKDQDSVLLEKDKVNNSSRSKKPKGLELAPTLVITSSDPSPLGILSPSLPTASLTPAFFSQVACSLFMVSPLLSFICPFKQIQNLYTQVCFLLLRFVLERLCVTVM
A digest of the protocol:
as §1

Another experiment addresses T4, ETV2 (Homo sapiens, UniProt O00321 1-342).
T4 sequence: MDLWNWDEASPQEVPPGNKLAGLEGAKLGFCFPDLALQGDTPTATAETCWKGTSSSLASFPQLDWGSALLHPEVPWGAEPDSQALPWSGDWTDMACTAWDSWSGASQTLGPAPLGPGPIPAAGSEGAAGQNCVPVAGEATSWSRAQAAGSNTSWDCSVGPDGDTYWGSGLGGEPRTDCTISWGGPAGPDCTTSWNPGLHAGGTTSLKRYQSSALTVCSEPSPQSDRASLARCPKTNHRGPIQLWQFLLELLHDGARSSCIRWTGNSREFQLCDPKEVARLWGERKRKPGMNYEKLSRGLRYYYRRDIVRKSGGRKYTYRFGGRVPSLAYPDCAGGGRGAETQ
A digest of the protocol:
as §1

The target of the next experiment is T5, ERF (Homo sapiens, UniProt P50548 1-548).
T5 sequence: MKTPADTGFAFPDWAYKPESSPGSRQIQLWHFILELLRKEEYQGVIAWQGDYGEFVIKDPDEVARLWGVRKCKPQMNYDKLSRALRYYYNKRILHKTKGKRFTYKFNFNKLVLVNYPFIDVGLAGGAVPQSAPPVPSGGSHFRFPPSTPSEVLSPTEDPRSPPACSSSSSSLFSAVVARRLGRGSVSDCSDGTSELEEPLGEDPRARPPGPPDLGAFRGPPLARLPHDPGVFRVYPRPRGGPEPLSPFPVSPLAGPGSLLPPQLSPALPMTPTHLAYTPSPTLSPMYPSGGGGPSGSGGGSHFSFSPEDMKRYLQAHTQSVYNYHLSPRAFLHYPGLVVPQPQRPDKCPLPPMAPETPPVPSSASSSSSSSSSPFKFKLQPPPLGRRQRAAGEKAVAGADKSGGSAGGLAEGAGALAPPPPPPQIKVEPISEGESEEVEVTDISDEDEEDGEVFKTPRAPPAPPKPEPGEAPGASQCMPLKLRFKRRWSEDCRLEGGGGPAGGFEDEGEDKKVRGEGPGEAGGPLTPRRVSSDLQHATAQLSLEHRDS
Summed up: as §1

In a further experiment the target is ETV6 (Homo sapiens, UniProt P41212 1-452). Summed up:
as §1

The next experiment concerns the target ELF1 (Homo sapiens, UniProt P32519 1-619). A digest of the protocol: as §1
The next experiment concerns the target SPIB (Homo sapiens, UniProt Q01892 1-262). A digest of the protocol:
as §1

A further experiment addresses T6, ELF3 (Homo sapiens, UniProt P78545 1-371).
T6 sequence: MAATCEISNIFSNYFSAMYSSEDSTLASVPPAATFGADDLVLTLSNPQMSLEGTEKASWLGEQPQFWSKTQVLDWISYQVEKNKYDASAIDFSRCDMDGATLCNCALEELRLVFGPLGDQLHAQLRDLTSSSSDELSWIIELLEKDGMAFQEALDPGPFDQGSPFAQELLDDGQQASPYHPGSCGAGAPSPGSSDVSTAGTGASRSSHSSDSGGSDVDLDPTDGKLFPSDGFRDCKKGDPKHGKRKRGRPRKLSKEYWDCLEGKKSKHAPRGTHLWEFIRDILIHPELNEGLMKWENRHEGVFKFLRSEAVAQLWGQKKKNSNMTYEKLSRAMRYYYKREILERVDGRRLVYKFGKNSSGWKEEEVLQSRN
Summed up:
as §1

Another experiment has as its target CRX (Homo sapiens, UniProt O43186 1-299). A digest of the protocol:
as §1

The target in a further experiment is T7, ETV3L (Homo sapiens, UniProt Q6ZN32 1-361).
T7 sequence: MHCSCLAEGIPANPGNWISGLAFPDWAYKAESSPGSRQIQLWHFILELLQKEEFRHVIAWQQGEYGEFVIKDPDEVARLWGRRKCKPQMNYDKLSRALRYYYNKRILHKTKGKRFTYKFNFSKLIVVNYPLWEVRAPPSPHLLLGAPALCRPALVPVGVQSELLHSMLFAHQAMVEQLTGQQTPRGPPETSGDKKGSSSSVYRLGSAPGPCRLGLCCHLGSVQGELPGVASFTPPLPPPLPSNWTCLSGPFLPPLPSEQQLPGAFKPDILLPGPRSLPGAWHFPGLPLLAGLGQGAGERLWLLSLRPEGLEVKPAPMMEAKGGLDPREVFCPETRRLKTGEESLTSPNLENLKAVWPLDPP
Summed up: as §1

ELF4, sequence (Q99607 whole entry): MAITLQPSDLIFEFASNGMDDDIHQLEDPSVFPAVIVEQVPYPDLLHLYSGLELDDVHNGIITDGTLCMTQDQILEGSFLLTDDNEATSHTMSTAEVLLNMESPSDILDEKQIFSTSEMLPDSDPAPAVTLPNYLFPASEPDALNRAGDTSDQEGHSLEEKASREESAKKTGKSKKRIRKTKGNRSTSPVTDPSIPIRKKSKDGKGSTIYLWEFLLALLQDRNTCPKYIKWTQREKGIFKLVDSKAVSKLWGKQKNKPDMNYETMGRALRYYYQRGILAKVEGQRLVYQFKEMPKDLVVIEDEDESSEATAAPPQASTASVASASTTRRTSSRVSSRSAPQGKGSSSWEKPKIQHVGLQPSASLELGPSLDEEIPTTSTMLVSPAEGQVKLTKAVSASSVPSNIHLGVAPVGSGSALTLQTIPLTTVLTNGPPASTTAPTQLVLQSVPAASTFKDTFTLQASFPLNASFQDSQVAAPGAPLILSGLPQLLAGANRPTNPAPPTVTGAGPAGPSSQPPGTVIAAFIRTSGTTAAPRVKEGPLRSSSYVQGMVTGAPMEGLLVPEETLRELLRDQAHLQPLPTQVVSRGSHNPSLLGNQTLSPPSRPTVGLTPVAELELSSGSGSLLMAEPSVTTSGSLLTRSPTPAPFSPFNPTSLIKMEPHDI
CRX, sequence (O43186 whole entry): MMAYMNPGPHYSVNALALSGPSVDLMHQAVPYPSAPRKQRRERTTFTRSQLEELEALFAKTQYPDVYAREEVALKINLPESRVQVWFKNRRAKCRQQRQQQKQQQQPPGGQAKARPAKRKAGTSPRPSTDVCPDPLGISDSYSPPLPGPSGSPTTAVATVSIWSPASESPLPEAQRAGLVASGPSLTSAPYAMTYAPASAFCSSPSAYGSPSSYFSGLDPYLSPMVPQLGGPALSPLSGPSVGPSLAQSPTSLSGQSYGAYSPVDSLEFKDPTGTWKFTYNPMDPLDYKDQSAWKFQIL
SPIB, sequence (Q01892 whole entry): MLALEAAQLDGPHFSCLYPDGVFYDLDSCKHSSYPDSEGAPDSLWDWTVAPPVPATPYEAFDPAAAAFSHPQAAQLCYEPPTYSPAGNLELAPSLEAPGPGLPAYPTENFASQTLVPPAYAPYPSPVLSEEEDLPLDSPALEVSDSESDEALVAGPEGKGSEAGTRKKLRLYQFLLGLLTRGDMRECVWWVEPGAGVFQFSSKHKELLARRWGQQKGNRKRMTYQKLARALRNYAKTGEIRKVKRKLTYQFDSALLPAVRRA
ELF1, sequence (P32519 whole entry): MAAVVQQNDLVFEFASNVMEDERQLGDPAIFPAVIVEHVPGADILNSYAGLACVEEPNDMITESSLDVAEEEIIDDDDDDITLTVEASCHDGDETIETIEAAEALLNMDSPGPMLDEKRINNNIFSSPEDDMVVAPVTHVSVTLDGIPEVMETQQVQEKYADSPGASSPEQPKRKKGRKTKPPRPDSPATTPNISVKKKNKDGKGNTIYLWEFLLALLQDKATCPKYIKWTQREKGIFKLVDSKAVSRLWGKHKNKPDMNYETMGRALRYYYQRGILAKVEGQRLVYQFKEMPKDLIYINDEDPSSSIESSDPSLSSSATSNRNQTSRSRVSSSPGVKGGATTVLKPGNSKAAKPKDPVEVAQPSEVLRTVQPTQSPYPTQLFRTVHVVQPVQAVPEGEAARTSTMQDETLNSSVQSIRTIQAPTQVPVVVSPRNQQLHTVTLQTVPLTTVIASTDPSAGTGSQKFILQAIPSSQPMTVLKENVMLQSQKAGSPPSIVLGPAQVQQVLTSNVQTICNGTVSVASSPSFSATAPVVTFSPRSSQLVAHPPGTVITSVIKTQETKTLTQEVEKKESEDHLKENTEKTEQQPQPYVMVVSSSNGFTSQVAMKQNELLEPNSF
ETV6, sequence (P41212 whole entry): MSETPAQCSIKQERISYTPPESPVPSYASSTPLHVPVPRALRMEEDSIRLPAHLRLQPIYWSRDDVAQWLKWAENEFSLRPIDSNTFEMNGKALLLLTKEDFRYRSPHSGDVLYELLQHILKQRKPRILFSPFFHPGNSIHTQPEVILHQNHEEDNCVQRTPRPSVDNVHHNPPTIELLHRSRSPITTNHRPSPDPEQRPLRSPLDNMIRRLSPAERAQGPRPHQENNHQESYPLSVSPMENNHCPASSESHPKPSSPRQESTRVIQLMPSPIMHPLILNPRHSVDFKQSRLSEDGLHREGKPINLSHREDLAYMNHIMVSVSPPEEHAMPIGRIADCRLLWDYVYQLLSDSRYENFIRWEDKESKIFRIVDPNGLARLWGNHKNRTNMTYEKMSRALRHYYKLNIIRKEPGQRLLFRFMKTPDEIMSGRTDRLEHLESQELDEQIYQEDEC

On to GCAACA, for which the binding signal in the experiment with ELK1 is 1.03 fold enrichment (6-mer frequency, TF over GST control); in the experiment with GABPA, 1.08 fold enrichment (6-mer frequency, TF over GST control); with ELF4, 1.06 fold enrichment (6-mer frequency, TF over GST control); with ELK4 it was 1.08 fold enrichment (6-mer frequency, TF over GST control); with ETV2, 1.03 fold enrichment (6-mer frequency, TF over GST control); with ERF, 1.01 fold enrichment (6-mer frequency, TF over GST control). The binding signal with ETV6 was 1.03 fold enrichment (6-mer frequency, TF over GST control).

In the case of GCAGCA, the binding signal with ELF1 is 1.03 fold enrichment (6-mer frequency, TF over GST control); in the experiment with SPIB, 1.02 fold enrichment (6-mer frequency, TF over GST control); with ELF4, 1.01 fold enrichment (6-mer frequency, TF over GST control); in the experiment with ETV2, 1.01 fold enrichment (6-mer frequency, TF over GST control).

As for GACTAT, the binding signal is 1.01 fold enrichment (6-mer frequency, TF over GST control) with ELF4; 1.03 fold enrichment (6-mer frequency, TF over GST control) with ELF3; 1.02 fold enrichment (6-mer frequency, TF over GST control) with CRX; 1.04 fold enrichment (6-mer frequency, TF over GST control) with ETV3L.
